This is an account of results in the supplement of paper PMC8285479.

The structures appear in SMILES notation. Counter-ions that a name gives are not always drawn. ± gives the standard deviation of the averaged measurements. In all, about 1,900 compounds were measured (“normalised cell viability (NPI; 0 = phenylarsine oxide control, 1 = DMSO control)”: median about 1, lowest 2% from about 0.039 on). Many of the other results were omitted from the sample, so the lowest values are more common in it than they were.

The experiment concerns NCI-H1944. The experiment is described as follows: normalised cell viability (NPI; 0 = phenylarsine oxide control, 1 = DMSO control) (fraction of DMSO control); NCI-H1944 is a non-small cell lung cancer line; higher = more viable cells (less compound toxicity). To be noted: 6 days.
Where [1] appears, read: glucocorticoid arm: hydrocortisone 2.75 uM co-treatment, compound 1 µM.
Where [2] appears, read: glucocorticoid arm: hydrocortisone 2.75 uM co-treatment, compound 5 µM.
Setting [3] is: glucocorticoid arm: hydrocortisone 2.75 uM pre-treated 2 days and continued, compound 1 µM.
The mark [4] stands for this setting: glucocorticoid arm: hydrocortisone 2.75 uM pre-treated 2 days and continued, compound 5 µM.
[5] abbreviates: glucocorticoid arm: vehicle, compound 1 µM.
Where [6] appears, read: glucocorticoid arm: vehicle, compound 5 µM.
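Also: CTB read-out in 384-well plates, triplicate wells, NPI normalised per plate against 1 µM phenylarsine oxide (0) and 0.1% DMSO (1) controls.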

Consider `CN(C)Cc1ccc(S(=O)(=O)n2ccc(/C=C/C(=O)NO)c2)cc1` [Resminostat], for which the normalised cell viability reads like this: under setting [1], 0.941 ± 0.011; under setting [2], 0.92 ± 0.018; under setting [3], 0.961 ± 0.011; under setting [4], 1.023 ± 0.0058; under setting [5], 1.001 ± 0.0081; under setting [6], 0.214 ± 0.026.

As for `N[C@@H](Cc1c[nH]c2ccccc12)C(=O)O` [L-Tryptophan], the normalised cell viability under setting [1] worked out at 1.01; the normalised cell viability under setting [2] stood at 1.027 ± 0.0058; the normalised cell viability under setting [3] worked out at 1.03 ± 0.032; the normalised cell viability under setting [4] was found to be 1.033 ± 0.0058; the normalised cell viability under setting [5] is 0.999 ± 0.001; the normalised cell viability under setting [6] stood at 1.003 ± 0.0058.

Turning to `O=C(/C=C/c1ccc(CN(CCO)CCc2c[nH]c3ccccc23)cc1)NO` [LAQ824 (Dacinostat)], the normalised cell viability runs as follows: under setting [1], 0.00706 ± 0.0016; under setting [2], -0.000483 ± 0.0039; under setting [3], 0.0151 ± 0.00085; under setting [4], 0.00158 ± 0.00078; under setting [5], 0.0063 ± 0.00096; under setting [6], -0.000399 ± 0.00047.

`Ic1ccc(N2CCN(Cc3c[nH]c4ncccc34)CC2)cc1` [L-750,667 trihydrochloride]: the normalised cell viability is 0.969 ± 0.003 under setting [1]; 0.883 ± 0.014 under setting [2]; 0.99 ± 0.0044 under setting [3]; 0.999 ± 0.087 under setting [4]; 0.988 ± 0.011 under setting [5]; 0.998 ± 0.019 under setting [6].

In the case of `CC1CCN=C(N)S1` (racemic) [(±)-AMT hydrochloride], the normalised cell viability is, setting by setting: under setting [1], 0.982 ± 0.015; under setting [2], 0.968 ± 0.015; under setting [3], 0.9923 ± 0.0067; under setting [4], 0.975 ± 0.0071; under setting [5], 0.9907 ± 0.0095; under setting [6], 0.9677 ± 0.0046.

With `OCc1ccc(-c2ccc(-c3ccc(CO)s3)o2)s1`, the normalised cell viability reads like this: under setting [1], 0.979 ± 0.0061; under setting [2], 0.0751 ± 0.0071; under setting [3], 1.017 ± 0.0058; under setting [4], 0.358 ± 0.022; under setting [5], 0.621 ± 0.045; under setting [6], 0.0128 ± 0.0026.

For the compound `CCc1ccc(/C=C2/SC(=S)NC2=O)cc1`, the normalised cell viability is, setting by setting: under setting [1], 1.01 ± 0.017; under setting [2], 1.06 ± 0.011; under setting [3], 1.04; under setting [4], 1.04 ± 0.021; under setting [5], 1.007 ± 0.0058; under setting [6], 1.013 ± 0.0058.

Take `COC(=O)C(N)Cc1ccc(Cl)cc1` (racemic) [DL-p-Chlorophenylalanine methyl ester hydrochloride]: the normalised cell viability amounted to 1.02 ± 0.01 under setting [1]; 1.02 ± 0.015 under setting [2]; 1.017 ± 0.0058 under setting [3]; 1.02 ± 0.014 under setting [4]; 1.006 ± 0.0069 under setting [5]; 1.017 ± 0.0058 under setting [6].

For `NC[C@@H]1O[C@H](C23CC4CC(CC(C4)C2)C3)Cc2c1ccc(O)c2O`, the normalised cell viability was 1.01 ± 0.012 under setting [1]; 0.0562 ± 0.02 under setting [2]; 1.01 ± 0.011 under setting [3]; 0.996 ± 0.077 under setting [4]; 1.01 ± 0.011 under setting [5]; 0.0119 ± 0.0027 under setting [6].

For `CCCCCCCCCCCCCCCC(=O)OC(CC(=O)O)C[N+](C)(C)C` (racemic) [Palmitoyl-DL-Carnitine chloride], the normalised cell viability came to 1.02 ± 0.011 under setting [1]; 0.975 ± 0.014 under setting [2]; 1.013 ± 0.0058 under setting [3]; 0.863 ± 0.28 under setting [4]; 1.007 ± 0.0058 under setting [5]; 1.02 ± 0.02 under setting [6].

As for `Cc1ccc(C(=O)c2cc(/C=C/C(=O)NO)n(C)c2)cc1`, the normalised cell viability is, setting by setting: under setting [1], 1 ± 0.022; under setting [2], 1.02 ± 0.02; under setting [3], 1 ± 0.021; under setting [4], 1.02 ± 0.017; under setting [5], 0.9928 ± 0.0048; under setting [6], 0.995 ± 0.022.

In the case of `CC(C=CC(=O)NO)=CC(C)C(=O)c1ccc(N(C)C)cc1` (stereo not given) [Trichostatin A (TSA)], the normalised cell viability by setting is: under setting [1], 0.0292 ± 0.0042; under setting [2], -0.000733 ± 0.0048; under setting [3], 0.937 ± 0.098; under setting [4], 0.00269 ± 0.00055; under setting [5], 0.00709 ± 0.0011; under setting [6], 8.2e-05 ± 0.00089.

On to `CC(/C=C/C(=O)NO)=C\[C@@H](C)C(=O)c1ccc(N(C)C)cc1` [Trichostatin A], for which the normalised cell viability was 2.17e-05 ± 0.00056 under setting [1]; 0.000584 ± 0.0001 under setting [2]; 0.00474 ± 0.0016 under setting [3]; 0.00101 ± 0.0013 under setting [4]; -0.000312 ± 0.00084 under setting [5]; 0.000187 ± 0.00072 under setting [6].

As to `CN1CCC[C@@H]1c1cccnc1.Cc1ccc(C(=O)O[C@H](C(=O)O)[C@@H](OC(=O)c2ccc(C)cc2)C(=O)O)cc1` [(+)-Nicotine (+)-di-p-toluoyl tartrate], the normalised cell viability is, setting by setting: under setting [1], 1.03 ± 0.015; under setting [2], 1.02 ± 0.016; under setting [3], 1.03 ± 0.01; under setting [4], 1.03 ± 0.021; under setting [5], 1.027 ± 0.0058; under setting [6], 1.03 ± 0.015.

For the compound `CC1CN(S(=O)(=O)c2cccc3cnccc23)CCN1` (stereo not given), the normalised cell viability under setting [1] came to 0.9777 ± 0.0078; the normalised cell viability under setting [2] came out at 0.966 ± 0.025; the normalised cell viability under setting [3] is 0.9933 ± 0.0051; the normalised cell viability under setting [4] was 1.01 ± 0.091; the normalised cell viability under setting [5] turned out to be 0.9757 ± 0.0074; the normalised cell viability under setting [6] stood at 0.9753 ± 0.0076.

Take `Oc1cc2c(c(Cl)c1O)CCNCC2c1ccccc1` (racemic) [(±)-6-Chloro-PB hydrobromide]: the normalised cell viability was determined as 1.007 ± 0.0058 under setting [1]; 1.04 ± 0.023 under setting [2]; 1.03 ± 0.015 under setting [3]; 1.05 ± 0.01 under setting [4]; 1.02 ± 0.01 under setting [5]; 1.02 under setting [6].

For `O=C(c1ccc2c(c1)OCCO2)N1CCCCC1`, the normalised cell viability is, setting by setting: under setting [1], 1.005 ± 0.0092; under setting [2], 1 ± 0.017; under setting [3], 1.01; under setting [4], 1 ± 0.017; under setting [5], 0.9913 ± 0.0096; under setting [6], 0.9947 ± 0.0021.

In the case of `O=C1O/C(=C/Br)CCC1c1cccc2ccccc12` (stereo not given) [Bromoenol lactone], the normalised cell viability is, setting by setting: under setting [1], 1.02; under setting [2], 1.02 ± 0.026; under setting [3], 1.01 ± 0.01; under setting [4], 1.02; under setting [5], 0.998 ± 0.013; under setting [6], 1.01.

Regarding `CCOC(=O)C1=CN(Cc2ccccc2)C=C(C(=O)OCC)C1c1ccccc1`, the normalised cell viability by setting is: under setting [1], 0.995 ± 0.018; under setting [2], 1.01 ± 0.026; under setting [3], 1 ± 0.019; under setting [4], 1.01 ± 0.021; under setting [5], 0.993 ± 0.0059; under setting [6], 1.003 ± 0.01.

On to `O=C(O)c1cc(O)c2ccc(Cl)cc2n1` [7-Chlorokynurenic acid], for which the normalised cell viability was 1.002 ± 0.0069 under setting [1]; 0.974 ± 0.0072 under setting [2]; 1.01 ± 0.015 under setting [3]; 0.9873 ± 0.0046 under setting [4]; 1.01 ± 0.01 under setting [5]; 0.997 ± 0.0036 under setting [6].

Regarding `N=C(N)NCCCCN` [Agmatine sulfate], the normalised cell viability under setting [1] was 1.017 ± 0.0058; the normalised cell viability under setting [2] stood at 1 ± 0.025; the normalised cell viability under setting [3] was determined as 1.003 ± 0.0058; the normalised cell viability under setting [4] stood at 1 ± 0.025; the normalised cell viability under setting [5] turned out to be 0.986 ± 0.012; the normalised cell viability under setting [6] worked out at 0.997 ± 0.011.

For `CC(C)C[C@H](NC(=O)[C@H](O)[C@H](N)Cc1ccccc1)C(=O)O` [Epibestatin hydrochloride], the normalised cell viability amounted to 1.003 ± 0.0064 under setting [1]; 0.9953 ± 0.004 under setting [2]; 0.9977 ± 0.004 under setting [3]; 0.9947 ± 0.005 under setting [4]; 0.9957 ± 0.0067 under setting [5]; 1.007 ± 0.0058 under setting [6].

Regarding `CC(C)C[C@H](NC(=O)[C@@H](O)[C@H](N)Cc1ccccc1)C(=O)O` [Bestatin hydrochloride], the normalised cell viability runs as follows: under setting [1], 0.996 ± 0.0046; under setting [2], 1.02 ± 0.011; under setting [3], 0.989 ± 0.01; under setting [4], 1.02 ± 0.033; under setting [5], 0.979 ± 0.012; under setting [6], 0.9903 ± 0.0015.

As for `CC(C)C[C@H](NC(=O)[C@H](Cc1ccccc1)NC(=O)c1cnccn1)B(O)O` [Bortezomib (Velcade)], the normalised cell viability is, setting by setting: under setting [1], 0.352 ± 0.024; under setting [2], 0.0578 ± 0.0037; under setting [3], 0.677 ± 0.016; under setting [4], 0.351 ± 0.042; under setting [5], 0.00826 ± 0.0011; under setting [6], 0.000986 ± 0.0007.

Take `CC(C)C[C@H](NC(=O)[C@H](Cc1ccccc1)NC(=O)c1cnccn1)B(O)O` [Bortezomib]: the normalised cell viability was 0.281 ± 0.011 under setting [1]; 0.0356 ± 0.0084 under setting [2]; 0.669 ± 0.035 under setting [3]; 0.28 ± 0.054 under setting [4]; 0.00407 ± 0.00064 under setting [5]; 0.00157 ± 0.00063 under setting [6].
